# Among all 16,000 compounds or so, about 2,600 (16%) were called active. Another 20% or so got no clear call; they are omitted. The call rests on the fitted dose curve; in most records, active means well fitted curve in the direction sought with a large enough effect; inconclusive means small, poorly fitted or top-dose-only effect, or effect the other way; inactive means no such curve, though single readings can be large or run the other way. These entries were drawn from the full list.
# Target: Cytochrome P450 2D6 (Homo sapiens) (UniProt P10635)
# Sequence (P10635 whole entry, looked up): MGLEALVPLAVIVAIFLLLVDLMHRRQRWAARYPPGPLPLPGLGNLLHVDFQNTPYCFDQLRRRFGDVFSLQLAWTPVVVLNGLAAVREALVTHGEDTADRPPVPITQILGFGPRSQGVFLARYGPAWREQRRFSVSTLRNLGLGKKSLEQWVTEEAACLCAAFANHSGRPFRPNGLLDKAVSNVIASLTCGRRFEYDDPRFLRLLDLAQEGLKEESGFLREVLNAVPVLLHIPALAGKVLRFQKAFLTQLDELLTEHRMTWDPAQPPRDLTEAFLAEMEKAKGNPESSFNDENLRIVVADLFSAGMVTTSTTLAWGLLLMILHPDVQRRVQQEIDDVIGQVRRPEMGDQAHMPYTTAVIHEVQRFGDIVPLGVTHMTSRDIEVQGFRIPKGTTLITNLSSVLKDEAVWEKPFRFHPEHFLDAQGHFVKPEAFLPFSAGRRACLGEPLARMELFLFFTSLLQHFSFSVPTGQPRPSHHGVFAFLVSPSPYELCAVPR
# Assay: Cytochrome panel assay with activity outcomes
# Conditions: recombinant CYP, pro-luciferin dealkylation, luminescence, p450-cyp2d6; series mostly up to 57.1 µM; activity, negative = inhibition: at the top concentration
# On the % scale 0 is the no-effect control and ±100 the full control effect.
SMILES,"activity, negative = inhibition",AC50
O=c1ccc(NS(=O)(=O)c2ccc(Cl)cc2)cn1Cc1ccc(Cl)c(Cl)c1,,7.94 µM (active)
COc1ccccc1CN1CCCC2(CCN(C(=O)c3cccn3C)CC2)C1,,3.16 µM (active)
CO[C@]1(NC(=O)[C@H](C(=O)O)c2ccc(O)cc2)C(=O)N2C(C(=O)O)=C(CSc3nnnn3C)CO[C@H]21,-2.15% [at 25.6 µM] (inactive),
Cc1c(OC(=O)c2ccc([N+](=O)[O-])cc2)c2c(c[n+]1C)COC(C)(C)OC2,8.33% (inactive),
C=C[C@@]1(C)CC(=O)[C@@]2(O)[C@@]3(C)[C@@H](O)CCC(C)(C)[C@@H]3[C@H](OC(=O)CCN(C)C)[C@H](OC(C)=O)[C@@]2(C)O1,-4.44% (inactive),
O=S(=O)(/N=C(\Sc1ccccc1)c1ccccc1)c1ccc(Cl)cc1,-7.46% (inactive),
COc1ccccc1-c1nc(N(C)C)c2ccccc2n1,,3.16 µM (active)
Cc1ccc(SCCNC(=S)Nc2ccc(C)c(C)c2)cc1,,4.47 µM (active)
CCCCNC(=O)C(=O)NC(C)CCc1ccccc1 (stereo not given),26.5% (inactive),
CCCCCc1nc2c(C#N)c(-c3ccc(Cl)cc3)ccn2n1,,inactive
O=C(Nc1ccc(Cl)cc1)OCCn1nnnc1C(c1ccccc1Cl)N1CCOCC1 (stereo not given),,15.8 µM (active)
COC(=O)Cn1c(=O)c2c(nc(Br)n2Cc2ccccc2Cl)n(C)c1=O,-4.28% (inactive),
O=C(Oc1ccccc1)N1CCC2(CC1)CN(c1ncccn1)C2,-6.97% (inactive),
COc1ccc(C(=O)N2CCC3(CC2)CN(C(=O)NC(C)C)C3)cc1,-1.29% (inactive),
COc1ccc(OC)c(C2CC(=O)C3=C(C2)NC(=O)CC3c2ccc(O)c(OC)c2)c1 (stereo not given),-26.8% (inactive),
Brc1ccc(-c2nnc(-c3ccccc3)c(N3CCSCC3)n2)cc1,-7.56% (inactive),
CCCCC(=O)N/N=C(\C)CC(=O)Nc1cc(Cl)ccc1OC,-15.1% (inactive),
CN(CCCNC(=O)c1cccn2c(=O)c3ccccc3nc12)Cc1ccccc1,,2.24 µM (active)
CCc1ccc(OCC(=O)NC(=S)Nc2ccc(C)cc2C)c(Br)c1,3.53% (inactive),
CC(C)(C)N1C(=O)[C@H]2[C@@H]3[C@H](O)[C@H](O)CC(=O)[C@H]3CC[C@H]2C1=O,7.18% [at 11.4 µM] (inactive),
O=c1c(-c2ccccc2)nc2cnc(N3CCNCC3)nc2n1C1CC1,,inactive
CNCCCCCCCCSc1nc(C(C)C)ccc1C(=O)c1cccs1,,0.00631 µM (active)
COc1ccc(O[C@H]2C=C[C@@H](c3ccccc3)O[C@H]2CO/N=C2/c3cc(OC)ccc3O[C@@H](c3cccc(OC)c3)[C@H]2O)cc1,-21.5% [at 11.4 µM] (inactive),
Nc1nc(Br)c2c(F)cccc2c1-c1ccc(F)cc1,-11.7% (inactive),

SMILES,"activity, negative = inhibition",AC50
COC(=O)CC1C(=O)NCCN1C(=O)Nc1ccc(Cl)cc1 (stereo not given),4.56% (inactive),
NCCSCCC(=O)O,-2.86% [at 11.4 µM] (inactive),
N#CCCn1c(=O)c(-c2cccc(C#N)c2)nc2cnc(Oc3ccccc3)nc21,5.63% (inactive),
N#CCCn1c(=O)c(-c2cc(F)cc(F)c2)nc2cnc(OCc3ccccc3)nc21,-6.84% (inactive),
Cc1c(-c2ccc(O)cc2)nn(-c2ccc(O)cc2)c1-c1ccc(OCCN2CCCCC2)cc1,2.1% (inactive),
NS(=O)(=O)c1nc(S(=O)(=O)O)c2[nH]cnc2n1,10.8% [at 11.4 µM] (inactive),
COCCNc1nc(-c2cccc(NS(C)(=O)=O)c2)nc2ccccc12,-10.2% (inactive),
CC1CC(C)CN(C/C=C/c2ccccc2[N+](=O)[O-])C1 (stereo not given),,0.631 µM (active)
NS(=O)(=O)c1cc(C(=O)O)c(O)c2ccccc12,0.979% [at 11.4 µM] (inactive),
O=C(O)c1cccc(N2CCCC2=O)c1,,0.251 µM (active)
CN(CC(=O)O)Cc1c(O)c(Cl)cc(Cl)c1Cl,8.14% [at 11.4 µM] (inactive),
COc1ccc2[nH]cc(CCNc3cc(-c4ccccc4C)ncn3)c2c1,,7.94 µM (active)
OC[C@@H]1NC[C@@H](O)[C@@H](O)[C@H]1O,4.42% (inactive),
C#CCCCO/N=C1/C[C@@H](O)[C@@H](O)[C@@H]2[C@@H]3C(=O)N(CCC(=O)OCC)C(=O)[C@H]3CC[C@H]12,5.95% [at 11.4 µM] (inactive),
CSc1ccc(NC(=O)NCCCN2CCN(c3ccccc3F)CC2)cc1,,3.55 µM (active)
Cc1cc(OCCn2cc(/C(N)=N/O)c3ccccc32)ccc1Cl,,3.98 µM (active)
O=C(O)c1cccnc1Nc1cccc(C(F)(F)F)c1,-1.07% [at 25.6 µM] (inactive),
O=C(CN(c1ccccc1)S(=O)(=O)c1ccccc1)NCCSCc1ccco1,,15.8 µM (active)
CO[C@@H]1COC(=O)C/C=C\[C@@H](C)[C@H](OC)COC(=O)[C@H](COCc2ccccc2)NC(=O)C/C=C\[C@H]1C,-2.59% [at 11.4 µM] (inactive),
CCCCCCCCOC1OC(CO)C(O)C(O)C1NC(C)=O (stereo not given),10% (inactive),
O=C1CCCC=C1[C@H](O)c1ccc([N+](=O)[O-])cc1,-11.2% [at 11.4 µM] (inactive),
COc1ccc(CCN=CC2=C(O)CC(C)(C)CC2=O)cc1,-0.143% (inactive),
COC(=O)N1CCC2(CC1)CN(C(=O)Nc1ccccc1)C2,-7.42% (inactive),
COc1cc([C@H](O)C(=O)O)ccc1O,3.7% (inactive),

SMILES,"activity, negative = inhibition",AC50
COC(=O)C1=C(N)N(c2ccccc2C(F)(F)F)C2=C(C(=O)CCC2)C1c1ccc2c(c1)OCO2 (stereo not given),,28.2 µM (active)
O=c1c(-c2ccccc2)nc2cnc(N3CCOCC3)nc2n1Cc1cccs1,,inactive
O=C(NNS(=O)(=O)c1ccccc1)c1cccnc1,14.2% [at 11.4 µM] (inactive),
Cc1nnc(SCC(=O)N2CC(=O)Nc3ccccc32)n1Cc1ccccc1,-3.02% (inactive),
CC(C)CC(=O)O/N=C1\C(=O)N(c2ccccc2)c2ccccc21,0.275% (inactive),
COc1ccc(NC(=O)c2ccc(-n3cccn3)nc2)c(OC)c1,0.442% (inactive),
COc1ccc(CNc2ncncc2-c2ccc(C(=O)N(C)C)cc2)c(OC)c1,,20 µM (active)
O=C(O)COc1ccc(OCCNC[C@@H](O)COc2ccccc2)cc1,-10.1% (inactive),
CCOC(=O)N/N=C1/C[C@@H](O)[C@@H](O)[C@@H]2[C@@H]3C(=O)N([C@@H](C)c4ccccc4)C(=O)[C@H]3CC[C@H]12,18.4% [at 11.4 µM] (inactive),
CCOC(=O)c1c(NC(=S)Nc2ccccc2)sc2c1CCN(CCc1ccccc1)C2,,0.0708 µM (active)
CC(=O)N1CCc2cc(Br)cc(S(=O)(=O)N3CCN(C(=O)c4ccco4)CC3)c21,11.4% (inactive),
CCCn1nnc(NC(=O)c2ccc(-c3cccc(Cl)c3)o2)n1,-22.4% (inactive),
O=C(O)/C=C/C(=O)Nc1ccc(F)cc1F,22.9% (inactive),
CC(SCc1cn2cc(Cl)ccc2n1)C(=O)O (stereo not given),-19.2% (inactive),
COC(=O)C/C=C\[C@H](C)[C@@H](OC)c1ccccc1Br,12.6% [at 11.4 µM] (inactive),
O=c1[nH]c(=O)c2nc3ccccc3nc2[nH]1,9.16% (inactive),
N=C(N)SCc1ccc(Cl)cc1Cl (tested in a mixture with another compound),,3.16 µM (active)
S=C1NC2=C(C(c3ccc(Br)cc3)N1)N1CCC2CC1 (stereo not given),-19.4% (inactive),
Cc1cc(C)nc(SCC(=O)Nc2ccccc2[N+](=O)[O-])n1,-7.04% (inactive),
CC(C)Oc1cccc(C(=O)NC(=S)N2CCN(c3ccc(C(F)(F)F)cc3[N+](=O)[O-])CC2)c1,-16.2% (inactive),
Cc1ccc(C(=O)N/C(=C/C=C/c2ccccc2)C(=O)NCc2ccco2)cc1,7.67% (inactive),
COc1cccc(CNCCNC(=O)c2nonc2N)c1,,3.16 µM (active)
CCOc1ccc(CCNC(=O)CCCN2C(=O)c3ccccc3C2=O)cc1OCC,-8.45% (inactive),
COCC(=O)N1CCC2(CCCN(C(=O)Nc3ccccc3)C2)CC1,3.41% (inactive),

SMILES,"activity, negative = inhibition",AC50
C#CCCCO/N=C1/C[C@@H](O)[C@@H](O)[C@@H]2[C@@H]3C(=O)N(CC)C(=O)[C@H]3CC[C@H]12,14.7% [at 11.4 µM] (inactive),
CC(CO)(CO)N=Cc1cc(I)cc(I)c1O,3.56% [at 11.4 µM] (inactive),
Cn1c(=O)c2[nH]c([C@@H]3CC(=O)C[C@H](c4nc5c([nH]4)c(=O)n(C)c(=O)n5C)N3)nc2n(C)c1=O,-10.1% [at 11.4 µM] (inactive),
N#Cc1cc2[nH]c(=O)c(=O)[nH]c2cc1[N+](=O)[O-],3.7% (inactive),
COc1ccc(O[C@H]2C=C[C@@H](c3ccccc3)O[C@H]2CO/N=C(/C)CCC(=O)OC[C@@H]2O[C@H](c3ccccc3)C=C[C@@H]2Oc2ccc(OC)cc2)cc1,8.39% [at 11.4 µM] (inactive),
CCn1c(SCC(=O)NC2CCCCC2)nnc1-c1cc2cccc(OC)c2o1,-23.6% (inactive),
O=C(Nc1c[nH]c(=O)[nH]c1=O)Oc1ccccc1,-9.58% [at 11.4 µM] (inactive),
CC(=O)Nc1ccc(N2C(=O)CC(c3ccccc3)CC2=O)cc1,-0.454% (inactive),
O=C(OC(C(=O)NC1CCCC1)c1ccncc1)C1=Cc2ccccc2OC1 (stereo not given),,inactive
O=C(CCNC(=O)c1ccccc1)OCN1C(=O)c2ccccc2C1=O,4.05% (inactive),
CC(C)NC(=O)N1CCC2(CC1)CCN(C(=O)c1cc(C(F)(F)F)cc(C(F)(F)F)c1)CC2,11.8% (inactive),
C=CC1=C[C@@H](O)C2OC2C12OCCCO2 (stereo not given in full),-1.06% [at 11.4 µM] (inactive),
CCc1ccccc1NC(=O)CSc1nc(-c2ccccc2)nn1C(=O)c1cccc([N+](=O)[O-])c1,,10 µM (active)
COCC(=O)N1CCC2(CC1)CCN(c1ccccn1)CC2,-2.48% (inactive),
O=C(Nc1nc2ccccc2n1CCN1CCCCC1)C1CCCCC1,,4.47 µM (active)
COCCCN1C(=O)C(=O)/C(=C(/O)c2ccc(OC)cc2C)C1c1cccnc1 (stereo not given),-1.26% (inactive),
N#Cc1ccc(CN2CC3(CCN(C(=O)c4cccc(F)c4)CC3)C2)cc1,-5.46% (inactive),
COc1ccc(C(=O)N2CC3(CC(c4cccc([N+](=O)[O-])c4)=NO3)C[C@H]2C(=O)NCC(N)=O)cc1 (stereo not given in full),-16.3% (inactive),
O=C(O)c1ccccc1Nc1cccc(OCc2ccc3ccccc3n2)c1,,7.94 µM (active)
Cc1ccc(C)c(S(=O)(=O)NCc2ccc(C(=O)N3CCC(Cc4ccccc4)CC3)cc2)c1,-14.3% (inactive),
CSc1nc2ccccc2cc1/C=C(\C#N)c1ccccc1,-21.5% (inactive),
O=c1nc(-c2ccccc2)n(-c2ccccc2)c2ncccc12,4.64% (inactive),
CC(=O)Nc1c2c3c(cccc3n(C)c1=O)C(=O)c1ccccc1-2,8.07% (inactive),
